Values joined by “and” are separate entries in the source; they are usually repeats but may differ in a detail not shown here. Equal entries are not always repeated. Some compounds were tested as several samples or in several runs, with calls that do not always agree. Active and inactive are the calls of the source. Entries that show only a call come without a potency. Unless noted, calls come from the whole dose curve; as a rule, active = well fitted curve in the direction sought with a large enough effect in the repeat runs; inconclusive = weak or mixed curves; inactive = no such curve, though single readings can be large; an effect the other way counts as inactive or inconclusive.
Key:
[1] = qHTS assay to identify small molecule antagonists of the glucocorticoid receptor (GR) signaling pathway - cell viability counter screen (AID 720693); note: nearly all actives have a fitted effect of over 55% in size; note: potency is the fitted concentration of half-maximal effect
[2] = qHTS assay for identifying genotoxic compounds that show differential cytotoxicity against isogenic chicken DT40 cell lines with known DNA damage response pathways - Rev3 mutant cell line (AID 743014); note: nearly all actives have a fitted effect of over 55% in size; note: potency is the fitted concentration of half-maximal effect
[3] = qHTS assay for identifying genotoxic compounds that show differential cytotoxicity against isogenic chicken DT40 cell lines with known DNA damage response pathways - Rad54/Ku70 mutant cell line (AID 743015); note: nearly all actives have a fitted effect of over 60% in size; note: potency is the fitted concentration of half-maximal effect
[4] = qHTS assay to identify small molecule antagonists of the androgen receptor (AR) signaling pathway - cell viability counter screen (AID 743033; note: nearly all actives have a fitted effect of over 45% in size)
[5] = qHTS assay to identify small molecule antagonists of the thyroid receptor (TR) signaling pathway - cell viability counter screen (AID 743064); note: nearly all actives have a fitted effect of over 50% in size; note: potency is the fitted concentration of half-maximal effect
Method in brief: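 In rat pituitary GH3.TRE-Luc reporter cells co-exposed to compound and 1 nM T3 for 23.5 h, cytotoxicity was assessed with CellTiter-Fluor in the same wells, read by fluorescence.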

[6] = tested on: thyroid hormone receptor (rat, GH3 cells); experiment: qHTS assay to identify small molecule agonists of the thyroid receptor (TR) signaling pathway (AID 743066; calls by dose curve)
[7] = target: Estrogen receptor (Homo sapiens) (UniProt P03372); experiment: qHTS assay to identify small molecule antagonists of the estrogen receptor alpha (ER-alpha) signaling pathway (AID 743069; active = well fitted curve in the direction sought with a large enough effect in the signal ratio in the repeat runs, not every such curve was filed as active; inconclusive = weak or mixed curves, or effect the other way; inactive = no such curve, though single readings can be large or run the other way; the % refers to the signal ratio; note: potency is the fitted concentration of half-maximal effect)
Sequence of Estrogen receptor (Homo sapiens) (P03372 whole entry, looked up): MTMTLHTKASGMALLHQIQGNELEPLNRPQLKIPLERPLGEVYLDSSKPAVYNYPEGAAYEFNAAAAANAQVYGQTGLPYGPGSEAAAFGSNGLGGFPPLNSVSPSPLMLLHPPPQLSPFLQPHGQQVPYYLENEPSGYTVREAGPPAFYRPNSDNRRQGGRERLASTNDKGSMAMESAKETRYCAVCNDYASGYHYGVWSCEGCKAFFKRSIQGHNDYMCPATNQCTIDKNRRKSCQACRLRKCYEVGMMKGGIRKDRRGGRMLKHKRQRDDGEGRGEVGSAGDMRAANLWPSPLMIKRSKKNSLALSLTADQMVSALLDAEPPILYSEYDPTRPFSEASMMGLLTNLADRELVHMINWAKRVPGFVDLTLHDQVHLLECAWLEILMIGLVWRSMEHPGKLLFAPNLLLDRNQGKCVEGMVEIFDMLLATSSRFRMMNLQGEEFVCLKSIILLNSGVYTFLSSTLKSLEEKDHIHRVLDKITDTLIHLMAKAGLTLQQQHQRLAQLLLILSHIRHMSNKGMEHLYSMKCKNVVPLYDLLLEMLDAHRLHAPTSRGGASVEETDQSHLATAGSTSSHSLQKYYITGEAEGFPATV
Method in brief: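 Reporter cells (ER-alpha-bla, HEK293 background) are conditioned overnight in stripped-serum medium (2% charcoal-stripped FBS). Compound and 17beta-estradiol exposure runs 18 hr at 37C, 5% CO2.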

[8] = target: Estrogen receptor (Homo sapiens) (UniProt P03372); experiment: qHTS assay to identify small molecule agonists of the estrogen receptor alpha (ER-alpha) signaling pathway (AID 743075; calls by dose curve;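 note: HEK293 GripTite cells with ER-alpha and UAS-driven beta-lactamase reporter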; note: potency is the fitted concentration of half-maximal effect)
[9] = target: Estrogen receptor (Homo sapiens) (UniProt P03372); experiment: qHTS assay to identify small molecule agonists of the estrogen receptor alpha (ER-alpha) signaling pathway using the BG1 cell line (AID 743079); note: nearly all actives have a fitted effect of over 20% in size; note: potency is the fitted concentration of half-maximal effect
Aromatase (Homo sapiens) = Aromatase (Homo sapiens) (UniProt P11511); experiment: qHTS assay to identify aromatase inhibitors (AID 743083); note: nearly all actives have a fitted effect of over 55% in size; note: potency is the fitted concentration of half-maximal effect
Sequence of Aromatase (Homo sapiens) (P11511 whole entry, looked up): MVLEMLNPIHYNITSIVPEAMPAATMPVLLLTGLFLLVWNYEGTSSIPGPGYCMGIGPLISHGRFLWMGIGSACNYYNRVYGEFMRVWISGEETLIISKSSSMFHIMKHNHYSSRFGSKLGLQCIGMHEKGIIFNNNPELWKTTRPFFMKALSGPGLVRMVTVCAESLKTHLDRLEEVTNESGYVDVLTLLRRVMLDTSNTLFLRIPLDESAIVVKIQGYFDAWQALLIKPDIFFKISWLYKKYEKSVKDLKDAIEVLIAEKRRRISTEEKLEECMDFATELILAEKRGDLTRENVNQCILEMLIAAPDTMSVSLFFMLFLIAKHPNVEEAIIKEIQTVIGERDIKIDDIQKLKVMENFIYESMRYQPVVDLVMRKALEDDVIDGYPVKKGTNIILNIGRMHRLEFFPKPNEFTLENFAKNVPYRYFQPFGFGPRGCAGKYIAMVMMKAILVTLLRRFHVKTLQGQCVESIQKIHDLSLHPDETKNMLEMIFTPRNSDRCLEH

[10] = target: Androgen receptor (Homo sapiens) (UniProt P10275); experiment: qHTS assay to identify small molecule agonists of the androgen receptor (AR) signaling pathway using the MDA cell line (AID 743040; note: nearly all actives have a fitted effect of over 20% in size)
Sequence of Androgen receptor (Homo sapiens) (P10275 whole entry, looked up): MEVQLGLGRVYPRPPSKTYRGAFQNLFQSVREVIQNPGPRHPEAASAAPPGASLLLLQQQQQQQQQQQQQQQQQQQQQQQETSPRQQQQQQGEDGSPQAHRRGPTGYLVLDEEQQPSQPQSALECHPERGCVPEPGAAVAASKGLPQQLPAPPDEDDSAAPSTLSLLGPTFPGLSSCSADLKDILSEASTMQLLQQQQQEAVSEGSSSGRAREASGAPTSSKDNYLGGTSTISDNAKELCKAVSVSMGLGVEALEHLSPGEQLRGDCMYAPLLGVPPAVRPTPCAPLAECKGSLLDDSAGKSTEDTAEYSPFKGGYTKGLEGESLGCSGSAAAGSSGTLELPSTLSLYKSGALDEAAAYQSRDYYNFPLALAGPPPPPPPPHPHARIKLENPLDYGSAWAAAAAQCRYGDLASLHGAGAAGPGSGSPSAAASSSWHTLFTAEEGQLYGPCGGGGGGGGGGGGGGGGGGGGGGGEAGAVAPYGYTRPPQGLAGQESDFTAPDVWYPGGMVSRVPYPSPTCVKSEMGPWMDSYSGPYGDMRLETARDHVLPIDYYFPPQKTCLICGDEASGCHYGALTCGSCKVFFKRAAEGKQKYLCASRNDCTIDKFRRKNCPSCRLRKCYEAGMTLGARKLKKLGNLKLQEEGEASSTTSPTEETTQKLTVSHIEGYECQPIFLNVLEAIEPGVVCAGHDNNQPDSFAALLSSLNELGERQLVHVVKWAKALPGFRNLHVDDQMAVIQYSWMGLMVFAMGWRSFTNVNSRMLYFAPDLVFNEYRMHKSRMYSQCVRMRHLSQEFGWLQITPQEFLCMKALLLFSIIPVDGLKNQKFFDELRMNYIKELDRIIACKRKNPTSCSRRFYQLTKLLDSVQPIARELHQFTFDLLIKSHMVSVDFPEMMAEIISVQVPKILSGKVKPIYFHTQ
Method in brief: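 Human breast carcinoma MDA-kb2 reporter cells (MMTV-luc, AR/GR elements) were treated for 16 h at 37C in 0% CO2 following a 5 h settling period. Signal was quantified by ONE-Glo luminescence.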

[11] = target: Androgen receptor (Homo sapiens) (UniProt P10275); experiment: qHTS assay to identify small molecule antagonists of the androgen receptor (AR) signaling pathway using the MDA cell line (AID 743042; note: nearly all actives have a fitted effect of over 55% in size; note: potency is the fitted concentration of half-maximal effect)
Method in brief: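 MDA-kb2 breast carcinoma cells carrying MMTV-luciferase (AR/GR responsive) were co-treated with compounds and the agonist R1881 for 16 h at 37C. Inhibition read as ONE-Glo luminescence; CellTiter-Fluor fluorescence measured in parallel for cytotoxicity.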

[12] = target: Androgen receptor (Homo sapiens) (UniProt P10275); experiment: qHTS assay to identify small molecule antagonists of the androgen receptor (AR) signaling pathway (AID 743035; active = well fitted inhibition curve with a large enough effect in the signal ratio in the repeat runs, not every such curve was filed as active; inconclusive = weak or mixed curves, or effect the other way; inactive = no such curve, though single readings can be large or run the other way; the % refers to the signal ratio)
Method in brief: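 Cell line: GeneBLAzer AR-UAS-bla GripTite (HEK293). Stimulus: R1881 added after compound. Exposure: 16 h, 37C, 5% CO2. Readout: LiveBLAzer B/G FRET fluorescence after 2 h at room temperature.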

[13] = target: Androgen receptor (Homo sapiens) (UniProt P10275); experiment: qHTS assay to identify small molecule agonists of the androgen receptor (AR) signaling pathway (AID 743036; active = well fitted activation curve with a large enough effect in the signal ratio in the repeat runs, with a control signal flat, not every such curve was filed as active; inconclusive = weak or mixed curves, or effect the other way; inactive = no such curve, though single readings can be large or run the other way; the % refers to the signal ratio)
Method in brief: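 Cell-based FRET reporter assay: HEK293 line with a UAS-beta-lactamase construct, compounds added in DMSO, 16 h exposure at 37C, then 2 h substrate step at room temperature and fluorescence intensity read.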

[14] = qHTS assay to identify small molecule antagonists of the androgen receptor (AR) signaling pathway using the MDA cell line - cell viability counter screen (AID 743041; note: nearly all actives have a fitted effect of over 45% in size)
Method in brief: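 Same-well cytotoxicity was assessed by CellTiter-Fluor in MDA-kb2 AR-luc cells after 16 h of compound treatment under R1881 agonism.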

[15] = qHTS assay to identify small molecule antagonists of the thyroid receptor (TR) signaling pathway (AID 743065); note: nearly all actives have a fitted effect of over 55% in size; note: potency is the fitted concentration of half-maximal effect
Method in brief: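 GH3.TRE-Luc rat pituitary cells (two TREs driving luciferase) were dosed with compound, then stimulated with 1 nM T3 (final) for 23.5 h at 37 C. ONE-Glo luminescence was the read-out, with CellTiter-Fluor fluorescence as the cytotoxicity counter-screen.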

[16] = qHTS assay to identify small molecule antagonists of the estrogen receptor alpha (ER-alpha) signaling pathway using the BG1 cell line (AID 743080; calls by dose curve;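 note: BG1 cells stimulated with 17beta-estradiol alongside compound; nearly all actives have a fitted effect of over 25% in size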; note: potency is the fitted concentration of half-maximal effect)
Method in brief: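 BG1-Luc-4E2 cells (endogenous full-length ER-alpha, 4xERE luciferase) hormone-starved 5 days in charcoal-stripped FBS, plated 4,000/well for 24 h, then compound plus 17beta-estradiol for 21.5 h at 37 C; ONE-Glo luminescence read.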

[17] = qHTS assay to identify small molecule antagonists of the estrogen receptor alpha (ER-alpha) signaling pathway using the BG1 cell line - cell viability counter screen (AID 743081);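 note: compound given together with 17beta-estradiol as the ER stimulus; series mostly up to about 70 µM; nearly all actives have a fitted effect of over 45% in size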
[18] = qHTS assay to identify small molecule antagonists of the estrogen receptor alpha (ER-alpha) signaling pathway - cell viability counter screen (AID 743074; calls by dose curve;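 note: HEK293 cells carrying ER-alpha-UAS-bla reporter stimulated with 17beta-estradiol; nearly all actives have a fitted effect of over 45% in size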)

Row | SMILES | Potency [1] | Potency [2] | Potency [3] | Potency [4] | Potency [5] | Potency [6] | Potency [7] | Potency [8] | Potency [9] | Potency (Aromatase (Homo sapiens)) | Potency [10] | Potency [11] | Potency [12] | Potency [13] | Potency [14] | Potency [15] | Potency [16] | Potency [17] | Potency [18]
1 | CCOc1ccc([N+](=O)[O-])cc1 | 35.2 µM (active) | 31.1 µM (active) | 43.9 µM (active) | inactive | 31.1 µM (active) | inactive | 55.8 µM [inconclusive] (active) | 6.26 µM [inconclusive] (active) | 1.96 µM (active) | 27.7 µM (active) | – | – | – | – | – | – | – | – | –
2 | COc1cccc2c1[C@@H]1CN(CCCCn3c(=O)[nH]c4c(sc5ncc(-c6ccccc6)nc54)c3=O)C[C@@H]1CO2 | inactive | 18.8 µM (active) | 11.9 µM (active) | – | – | – | – | inactive | – | – | inactive | 29.8 µM (active) | – | – | – | – | – | – | –
3 | O=C1c2ccccc2C(=O)C1c1ccc(F)cc1 | inactive | – | inactive | inactive | inactive | inactive | inactive | inactive | inactive | inactive | inactive | inactive | inactive | inactive | inactive | inactive | inactive | inactive | –
4 | Oc1ccc(Cl)cc1C1CCCC1 | inactive | 15.4 µM (active) | 27.3 µM (active) | – | – | inactive | – | inactive | – | – | – | – | – | – | inactive | – | inactive | inactive | inactive
5 | COC1[C@@H](O[C@@H]2O[C@H](C)[C@@H](O[C@H]3C[C@@](C)(O)[C@H](OC(=O)CC(C)C)[C@H](C)O3)[C@H](N(C)C)[C@H]2O)[C@@H](CC=O)C[C@@H](C)[C@@H](O)/C=C/C=C/C[C@@H](C)OC(=O)C[C@H]1OC(C)=O (stereo partly drawn) | inactive | inactive | inactive | – | inactive | inactive | inactive | inactive | inactive | inactive | – | – | – | – | inactive | inactive | inactive | – | inactive
6 | CO/N=C(\C(=O)N[C@@H]1C(=O)N2C(C(=O)[O-])=C(C[n+]3cccc4c3CCC4)CS[C@H]12)c1csc(N)n1 | inactive | inactive | – | inactive | inactive | inactive | inactive | inactive | inactive | inactive | – | – | – | – | inactive | inactive | inactive | inactive | inactive
7 | N[C@H](CO)C(=O)O | inactive | – | – | inactive | – | inactive | – | – | – | inactive | – | – | – | – | inactive | inactive | – | inactive | inactive
8 | CC/C=C\C/C=C\C/C=C\C/C=C\C/C=C\CCCC(=O)O | inactive | inactive | inactive | inactive | inactive | inactive | inactive | inactive | inactive | inactive | – | – | – | – | inactive | – | inactive | inactive | inactive
9 | CC(C)COC(=O)OCN1C(=O)CN(CCN2CC(=O)N(COC(=O)OCC(C)C)C(=O)C2)CC1=O | inactive | inactive | 0.188 µM (active) | inactive | inactive | inactive | inactive | inactive | inactive | inactive | – | – | – | – | inactive | – | inactive | inactive | inactive
10 | CNC(=O)OCc1cccc(COC(=O)NC)n1 | inactive | inactive | inactive | inactive | inactive | inactive | – | – | – | inactive | – | – | – | – | inactive | inactive | – | inactive | inactive
11 | C=CC[N+]1([C@H]2C[C@H]3[C@@H]4CC[C@H]5C[C@H](O)[C@@H](N6CCOCC6)C[C@]5(C)[C@H]4CC[C@]3(C)[C@H]2OC(C)=O)CCCC1 | inactive | inactive | inactive | inactive | – | inactive | inactive | inactive | 26.6 µM (active) | inactive | – | – | – | – | inactive | inactive | inactive | inactive | inactive
12 | CC(C)=CCC/C(C)=C/CC/C(C)=C/CC/C(C)=C/CC1=C(C)C(=O)c2ccccc2C1=O | inactive | – | – | inactive | – | inactive | inactive | inactive | inactive | inactive | – | – | – | – | inactive | inactive | inactive and 9.44 µM (active) | inactive | inactive
13 | CN1CC[C@H](c2c(O)cc(O)c3c(=O)cc(-c4ccccc4Cl)oc23)[C@H](O)C1 | 0.601 µM (active) | 0.15 µM (active) | 0.15 µM (active) | – | 0.211 µM (active) | – | – | – | – | 0.211 µM (active) | inactive | 0.106 µM (active) | – | – | inactive | 0.15 µM (active) | – | – | –
14 | CC(=O)NC[C@H]1CN(c2ccc(N3CCOCC3)c(F)c2)C(=O)O1 | inactive | – | – | inactive | – | inactive | inactive | inactive | 13.3 µM (active) | inactive | – | – | – | – | inactive | inactive | – | inactive | inactive
15 | CCN(CC)CCNC(=O)c1ccc(NS(C)(=O)=O)cc1 | inactive | inactive | inactive | inactive | – | – | – | – | – | inactive | – | – | – | – | inactive | – | – | – | –
16 | O=C1CCC(c2ccccc2)(C2CCN(Cc3ccccc3)CC2)C(=O)N1 (stereo not drawn) | inactive | inactive | – | inactive | – | inactive | inactive | inactive | inactive | inactive | – | – | – | – | inactive | inactive | – | inactive | inactive
17 | CCC(O)c1ccccc1 (stereo not drawn) | inactive | inactive | inactive | – | inactive | – | inactive | inactive | inactive | inactive | – | – | – | – | inactive | – | inactive | inactive | –
18 | CCCOC(=O)c1ccccc1O | inactive | – | inactive | inactive | – | inactive | inactive | inactive | inactive | inactive | – | – | – | – | inactive | inactive | inactive | – | inactive

Reference: PubChem BioAssay (Tox21)
